target: Follistatin-related protein 3 (Homo sapiens) (UniProt O95633); test: FSTL3 binders on small-molecule microarrays, primary screen, biochemical, small-molecule microarray, 635 nm fluorescence (AID 1105); conditions: FSTL3 binding, higher = more signal;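 further: score merges emission near 667 nm and signal to noise per printed spot across three slides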
Sequence (O95633 whole entry, looked up): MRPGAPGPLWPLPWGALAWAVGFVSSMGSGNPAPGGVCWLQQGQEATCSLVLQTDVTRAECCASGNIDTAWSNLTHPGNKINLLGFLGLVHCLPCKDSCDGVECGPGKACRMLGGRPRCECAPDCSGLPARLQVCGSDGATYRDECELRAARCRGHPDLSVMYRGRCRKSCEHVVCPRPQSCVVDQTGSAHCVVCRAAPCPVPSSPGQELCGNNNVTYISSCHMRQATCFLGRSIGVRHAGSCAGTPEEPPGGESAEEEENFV

Q: How did the composite z-score turn out when `[N-]=[N+]=Nc1ccccc1C[C@]1(C(=O)O)N=C(c2ccc(OCCCO)cc2)O[C@H]1c1ccccc1` was run?
A: 0.195

Q: Which composite z-score does the source give for `CN1C(=O)[C@@]2(Cc3ccccc3)N=C(c3ccc(OCCCO)cc3)O[C@H]2c2ccccc21` here?
A: 1.11

Q: For `NC(=O)[C@@H]1[C@H]2C(=O)O[C@H](c3ccccc3)[C@H](c3ccccc3)N2[C@H](c2ccc(OCCO)cc2)[C@@]12C(=O)Nc1ccc(C#CCCO)cc12`, which composite z-score is on record?
A: -0.12

Q: With `Cc1ccc(S[C@]2(C(=O)NC(C)C)CC(=O)N(Cc3ccccc3Cl)[C@@H]2c2ccc(CO)cc2)cc1` as the molecule, how does the composite z-score read?
A: -1.2

Q: Which composite z-score does the source give for `CC(C)=CCCC(C)=CC(O)C1C=CC2C(=O)N(c3ccccc3)C(=O)C2N1Nc1ccccc1F` (stereo not drawn) here?
A: 0.587

Q: With `COc1cc2c(cc1OC)CN(C(=O)[C@@H]1[C@H]3C(=O)O[C@H](c4ccccc4)[C@H](c4ccccc4)N3[C@H](c3ccc(O)cc3)[C@@]13C(=O)Nc1ccc(C#CCCO)cc13)CC2` as the molecule, how does the composite z-score read?
A: 0.547

Q: `COc1cc(NN2C(C(O)C3CCCCC3)C=CC3C(=O)N(C)C(=O)C32)cc(OC)c1OC` (stereo not drawn) was tested. Which composite z-score did it give?
A: 1.06

Q: Which composite z-score does the source give for `CC(C)C(CO)N1C(=O)[C@@H]2[C@H]3C(=O)OCC=C[C@H]3OC23C=CCN(C(C)(C)C)C(=O)[C@@H]13` (stereo partly drawn) here?
A: -0.21

Q: `COC(=O)[C@@]1(Cc2ccc(OC)cc2)[C@H]2c3cc(C(=O)N4CCCC4)n(Cc4ccc(S(C)(=O)=O)cc4)c3C[C@H]2CN1C(=O)c1ccccc1` was tested. Which composite z-score did it give?
A: -0.0139

Q: With `CCCNC(=O)[C@@]1(Sc2ccc(C)cc2)CC(=O)N(C2CCCCC2)[C@@H]1c1ccc(CO)cc1I` as the molecule, how does the composite z-score read?
A: 0.192

Q: Which composite z-score does the source give for `CO[C@H]1O[C@H](CO)[C@@H](OC(=O)Nc2ccc(C#N)cc2)[C@@H]2OC(=O)[C@H](Cc3cccc(Br)c3)C/C=C/C[C@@H](Cc3cccc(Br)c3)C(=O)O[C@@H]12` here?
A: 0.707

Q: `COCCOC(=O)N1C(=O)[C@@]2(c3cc(C#CC4(O)CCCCCC4)ccc31)[C@H](C(=O)N1CCN(c3ncccn3)CC1)[C@H]1C(=O)O[C@H](c3ccccc3)[C@H](c3ccccc3)N1[C@@H]2c1ccccc1OCCO` was tested. Which composite z-score did it give?
A: 1.29

Q: `CCCC=C(CCC)[C@@H](NC(=O)CCc1ccccc1)c1ccc(C(F)(F)F)cc1` was tested. Which composite z-score did it give?
A: 0.574

Q: For `CC(C)[C@H]1NC(=O)[C@@]23C(=O)N[C@@H](Cc4ccccc4)C2[C@H](C)[C@@]2(C)O[C@H]2C3/C=C/CCC/C=C/CNC(=O)[C@H](Cc2ccccc2)NC1=O` (stereo partly drawn), which composite z-score is on record?
A: 0.0435

Q: How did the composite z-score turn out when `CCCCNC(=O)c1ccc(C#C[Si](C(C)C)(C(C)C)C(C)C)c(OC(C)=O)c1` was run?
A: 1.49

Q: With `C=C(/C(=C/C[C@H](OC(=O)c1ccncc1)c1ccccc1OCCO)c1cnc2ccccc2c1)C(C)C` as the molecule, how does the composite z-score read?
A: 1.59

Q: For `COc1cc(NN2C(C(O)c3cc(OC)c(OC)c(OC)c3)C=CC3C(=O)N(c4ccccc4)C(=O)C32)cc(OC)c1OC` (stereo not drawn), which composite z-score is on record?
A: 1.1

Q: Which composite z-score does the source give for `COC(=O)[C@@]1(Cc2ccccc2)[C@H]2c3cc(C(=O)N4CCCC4)n(CCSCCO)c3C[C@H]2CN1C(=O)c1ccccc1` here?
A: 0.414

Q: How did the composite z-score turn out when `COCCOC(=O)N1C(=O)[C@@]2(c3cc(C#Cc4ccc(OC)cc4)ccc31)[C@H](c1ccc(OCCO)cc1)N1[C@H](c3ccccc3)[C@H](c3ccccc3)OC(=O)[C@H]1[C@@H]2C(=O)Nc1nc2ccccc2s1` was run?
A: 0.805

Q: With `COCCOC(=O)N1C(=O)[C@@]2(c3cc(C#CCC(C(=O)OC)C(=O)OC)ccc31)[C@H](c1ccc(O)cc1)N1[C@H](c3ccccc3)[C@H](c3ccccc3)OC(=O)[C@H]1[C@@H]2C(=O)NC[C@H](O)c1ccccc1` as the molecule, how does the composite z-score read?
A: 0.602

Q: With `CCCCCCCCCCC(O)C1C=CC2C(=O)N(c3ccccc3)C(=O)C2N1Nc1ccccc1F` (stereo not drawn) as the molecule, how does the composite z-score read?
A: -0.292

Q: Which composite z-score does the source give for `COc1ccc(C(O)C2C=CC3C(=O)N(c4ccccc4)C(=O)C3N2Nc2ccc(C(C)C)cc2)c2ccccc12` (stereo not drawn) here?
A: 1.04

Q: Which composite z-score does the source give for `O=C1C2C=CC(C(O)c3cc(C(F)(F)F)cc(C(F)(F)F)c3)N(Nc3ccccc3F)C2C(=O)N1c1ccccc1` (stereo not drawn) here?
A: -0.19

Q: For `C=C(CCCC)C(=O)CC[C@@H](OC(=O)c1cccnc1)c1ccc(OCCO)cc1`, which composite z-score is on record?
A: 1.39

Q: `C=C(/C(=C/C[C@@H](OC(=O)c1ccncc1)c1cccc(OCCO)c1)c1cnc2ccccc2c1)C(C)C` was tested. Which composite z-score did it give?
A: 1.51

Q: For `CC(C)CNC(=O)[C@@]1(c2ccc([N+](=O)[O-])cc2)CC(=O)N(C2CCCCC2)[C@@H]1c1ccc(CO)cc1`, which composite z-score is on record?
A: 0.0017

Q: For `C[C@]1(C(=O)O)c2ccccc2C(=O)N(Cc2ccc(OC(F)(F)F)cc2)[C@H]1c1ccc(CO)cc1`, which composite z-score is on record?
A: -0.0953

Q: For `C=C(COC)C(=O)CC[C@H](OC(=O)c1cccnc1)c1ccc(CO)o1`, which composite z-score is on record?
A: 1.3
